A short description of experiment [1]: antimalarial activity against Dd2 strain (AID 2302;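 active = growth inhibition above 50% at the single 2 µM test dose, taken to imply half-maximal potency below 2 µM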;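 note: 0% = DMSO untreated growth and 100% = chloroquine plus artemisinin killed control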). To be noted: P. falciparum Dd2 in RBCs, LDH growth readout, 72 h; at 2 µM; active compounds read high.
A short description of experiment [2]: HepG2 cytotoxicity, primary screen, cytotoxicity control for P. falciparum antimalarial project, cell-based, ATP luminescence (AID 2303;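 active = inhibition above 50%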;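 note: 0% = DMSO wells and 100% = digitonin-killed cells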). The settings on record: HepG2 viability, 24-48 h, at 10 µM, active compounds read high.
Experiment [3] addresses L-lactate dehydrogenase (Plasmodium falciparum (isolate CDC / Honduras)) (UniProt Q27743). Put plainly: PfLDH activity inhibition – cell lysate, 3D7 strain, counter-screen for P. falciparum growth inhibition project (AID 2304).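 Note: 0% = vehicle and 100% = reference inhibitor.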 The settings on record: P. falciparum 3D7 crude extract, LDH APAD/NBT absorbance; at 2 µM; active compounds read high. Background: A counterscreen serves to expose hits that act by an unwanted route or on another target.

Experiment [4] is described as follows: inhibition of 3D7 malaria parasite growth – strain 3D7 (AID 2306).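 Note: 0% = DMSO wells and 100% = chloroquine plus artemisinin control wells.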 To be noted: P. falciparum 3D7 erythrocytic growth, LDH absorbance, 72 h; at 2 µM; active compounds read high.
For experiment [5], the target named is Calcium-dependent protein kinase 1 (Plasmodium falciparum (isolate 3D7)) (UniProt P62344). Put plainly: PfCDPK1 kinase inhibitors, biochemical, TCAMS library (AID 1159585; cut-off not given, nearly all actives have IC50 up to about 0.98 µM;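 note: inhibitors leave more ATP so luminescence rises with inhibition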). To be noted: recombinant PfCDPK1, Kinase-Glo ATP depletion luminescence. (In general: Kinase-Glo measures the ATP left after a reaction by luminescence.)
Calcium-dependent protein kinase 1 (Plasmodium falciparum (isolate 3D7)), sequence (P62344 whole entry, looked up): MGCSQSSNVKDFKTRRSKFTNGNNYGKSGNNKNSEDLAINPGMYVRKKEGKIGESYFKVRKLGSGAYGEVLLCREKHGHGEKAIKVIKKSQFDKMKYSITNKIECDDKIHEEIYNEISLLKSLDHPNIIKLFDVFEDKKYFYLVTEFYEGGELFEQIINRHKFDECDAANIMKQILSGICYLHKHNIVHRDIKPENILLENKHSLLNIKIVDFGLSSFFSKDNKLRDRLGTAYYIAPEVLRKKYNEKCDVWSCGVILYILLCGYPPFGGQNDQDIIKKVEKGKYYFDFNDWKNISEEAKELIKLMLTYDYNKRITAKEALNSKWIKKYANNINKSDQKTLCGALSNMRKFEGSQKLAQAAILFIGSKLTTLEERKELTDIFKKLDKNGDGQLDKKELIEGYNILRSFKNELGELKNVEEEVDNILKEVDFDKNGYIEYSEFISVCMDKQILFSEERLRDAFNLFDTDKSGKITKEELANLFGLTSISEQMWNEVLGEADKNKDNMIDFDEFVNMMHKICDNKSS
For experiment [6], the target named is Plasmodium falciparum protein kinase 6 (PK6, PF3D7_1337100) (UniProt Q8IDW1). Put plainly: PfPK6 kinase inhibitors, biochemical, TCAMS library (AID 1159586). To be noted: recombinant PfPK6, Kinase-Glo ATP depletion luminescence.
Plasmodium falciparum protein kinase 6 (PK6, PF3D7_1337100), sequence (Q8IDW1 1-305): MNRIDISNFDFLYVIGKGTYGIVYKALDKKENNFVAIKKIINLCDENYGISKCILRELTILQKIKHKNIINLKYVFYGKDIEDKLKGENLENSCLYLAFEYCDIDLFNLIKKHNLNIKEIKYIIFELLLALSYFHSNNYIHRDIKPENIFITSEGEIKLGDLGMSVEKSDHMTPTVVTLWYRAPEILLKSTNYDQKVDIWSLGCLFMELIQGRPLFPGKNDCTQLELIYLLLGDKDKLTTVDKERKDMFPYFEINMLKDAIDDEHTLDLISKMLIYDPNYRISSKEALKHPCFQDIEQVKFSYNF
The target of experiment [7] is Protein kinase 7 (PK7), Plasmodium falciparum 3D7 (PF3D7_0213400) (UniProt Q7YTF7). Put plainly: inhibition of Plasmodium PK7 catalytic activity – biochemical, TCAMS antimalarial set, Kinase-Glo luminescence (AID 1159587). To be noted: recombinant PfPK7, Kinase-Glo ATP depletion luminescence.
Protein kinase 7 (PK7), Plasmodium falciparum 3D7 (PF3D7_0213400), sequence (Q7YTF7 1-343): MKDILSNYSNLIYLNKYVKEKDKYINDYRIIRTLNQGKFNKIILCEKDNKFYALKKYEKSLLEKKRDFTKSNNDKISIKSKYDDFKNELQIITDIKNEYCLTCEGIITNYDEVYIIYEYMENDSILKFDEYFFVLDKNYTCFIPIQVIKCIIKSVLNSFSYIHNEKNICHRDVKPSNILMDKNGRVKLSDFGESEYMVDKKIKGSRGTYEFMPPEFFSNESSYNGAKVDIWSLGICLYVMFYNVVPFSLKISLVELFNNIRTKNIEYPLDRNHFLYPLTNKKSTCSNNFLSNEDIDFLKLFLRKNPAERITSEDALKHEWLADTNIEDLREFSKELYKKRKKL
The target in experiment [8] is Calcium-dependent protein kinase 4 (Plasmodium falciparum (isolate 3D7)) (UniProt Q8IBS5). Put plainly: PfCDPK4 kinase inhibitors, biochemical, TCAMS library (AID 1159588; cut-off not given, nearly all actives have IC50 up to about 0.91 µM). To be noted: recombinant PfCDPK4, Kinase-Glo ATP depletion luminescence.
Calcium-dependent protein kinase 4 (Plasmodium falciparum (isolate 3D7)), sequence (Q8IBS5 whole entry, looked up): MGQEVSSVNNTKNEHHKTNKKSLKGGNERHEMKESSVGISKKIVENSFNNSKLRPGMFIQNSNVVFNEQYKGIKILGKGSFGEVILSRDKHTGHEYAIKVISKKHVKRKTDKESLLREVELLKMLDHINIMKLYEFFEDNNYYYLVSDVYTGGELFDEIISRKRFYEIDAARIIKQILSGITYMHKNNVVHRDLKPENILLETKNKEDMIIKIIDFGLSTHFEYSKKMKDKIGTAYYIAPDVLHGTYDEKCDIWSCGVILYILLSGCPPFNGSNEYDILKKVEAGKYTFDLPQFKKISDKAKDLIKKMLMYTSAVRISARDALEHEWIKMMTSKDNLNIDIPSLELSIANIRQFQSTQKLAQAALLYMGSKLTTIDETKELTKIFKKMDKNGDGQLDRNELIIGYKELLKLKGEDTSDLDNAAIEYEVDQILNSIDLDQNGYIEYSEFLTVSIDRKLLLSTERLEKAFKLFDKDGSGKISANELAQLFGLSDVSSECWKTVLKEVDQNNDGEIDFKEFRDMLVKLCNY

As a reminder, the inhibition is the change of the read-out against control, counted positive when it falls.

Unmarked numbers belong to inactive results. For some assays here: Measured potencies and affinities stand elsewhere. Active and inactive are the calls of the source. Unless noted, the rule behind the calls is not given here.

L-lactate dehydrogenase (Plasmodium falciparum (isolate CDC / Honduras)), sequence (Q27743 whole entry, looked up): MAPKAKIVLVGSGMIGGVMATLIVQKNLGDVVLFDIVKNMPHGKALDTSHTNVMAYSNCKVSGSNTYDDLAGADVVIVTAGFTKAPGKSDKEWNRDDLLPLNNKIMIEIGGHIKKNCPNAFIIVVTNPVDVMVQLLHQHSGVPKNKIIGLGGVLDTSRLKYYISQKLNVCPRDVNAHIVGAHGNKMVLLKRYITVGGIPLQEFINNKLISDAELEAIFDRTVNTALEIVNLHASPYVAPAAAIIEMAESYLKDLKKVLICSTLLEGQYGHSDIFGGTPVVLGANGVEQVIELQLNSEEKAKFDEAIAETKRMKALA

For the compound `CC(C)CCNc1nc(NCc2ccccc2)c2cc(O)ccc2n1`, the growth inhibition in experiment [1] is 92% (active); in experiment [4], 103% (active). Besides, the inhibition in experiment [2] was 25%; in experiment [3], 3%. For the same compound, the outcome in experiment [5], in experiment [6], in experiment [7] and in experiment [8] was inactive.

Turning to `Cc1cccc2[nH]c(-c3ccc(-c4ccc(CN5CCCC(O)C5)cc4)s3)nc12` (configuration not stated), the growth inhibition in experiment [1] was 29%; in experiment [4], 101% (active). Also, the figures for the inhibition in experiment [2] and in experiment [3] were 38% and -1%, respectively. Further, the result in experiment [5], in experiment [6], in experiment [7] and in experiment [8] was inactive.

In the case of `CCOc1cc(C)ccc1C1CCN(CCCCNC(=O)c2nc(-c3ccc(C(F)(F)F)cc3)[nH]c2C)CC1`, the growth inhibition in experiment [1] is 98% (active); in experiment [4], 100% (active). Besides, the inhibition was 30% in experiment [2] and -5% in experiment [3]. The outcome in experiment [5], in experiment [6], in experiment [7] and in experiment [8] was inactive.

Regarding `CC(C)(Oc1c(C2CCN(CCCCNC(=O)c3ccc(-c4ccc(Cl)cc4)cc3)CC2)ccc2c1CCCC2)C(N)=O`, the growth inhibition in experiment [1] was 5%; in experiment [4] it was 93% (active). For the same compound, the inhibition in experiment [2] was 100% (active); in experiment [3], 1%. Moreover, the result in experiment [5], in experiment [6], in experiment [7] and in experiment [8] was inactive.

`N#Cc1cccc(Nc2nccc(NCC(O)c3ccccc3C(F)(F)F)n2)c1` (configuration not stated): the results for the growth inhibition in experiment [1] and in experiment [4] were 39% and 98% (active), respectively. Besides, the inhibition was 36% in experiment [2] and 3% in experiment [3]. Moreover, the result in experiment [5], in experiment [6], in experiment [7] and in experiment [8] was inactive.

With `Cc1cc(N(CCN2CCCCC2)CCN2CCCCC2)nc(Nc2ccc(Cl)cc2)n1`, the growth inhibition was 79% (active) in experiment [1] and 101% (active) in experiment [4]. Besides, the figures for the inhibition in experiment [2] and in experiment [3] were 19% and -4%, respectively. Also, the outcome in experiment [5], in experiment [6], in experiment [7] and in experiment [8] was inactive.

As to `COc1ccccc1CCNc1nc(C)cc(N[C@@H](Cc2ccccc2)C(=O)Nc2ccccc2)n1`, the growth inhibition in experiment [1] is 86% (active); in experiment [4] it was 101% (active). Also, the inhibition in experiment [2] is 30%; in experiment [3] it was 0%. For the same compound, the outcome in experiment [5], in experiment [6], in experiment [7] and in experiment [8] was inactive.

Consider `CCc1cc(Br)c2c(c1)C(NCCCNc1cc(=O)c3ccccc3[nH]1)CCN2` (configuration not stated), for which the growth inhibition was 20% in experiment [1] and 94% (active) in experiment [4]. The inhibition is 13% in experiment [2] and -1% in experiment [3]. Moreover, the result in experiment [5], in experiment [6], in experiment [7] and in experiment [8] was inactive.

`CCc1cc(-c2onc(C(F)(F)F)c2-c2ccccc2)c(O)cc1OC`: the growth inhibition in experiment [1] is 73% (active); in experiment [4], 98% (active). In addition, the inhibition in experiment [2] was 16%; in experiment [3], -2%. Further, the result in experiment [5], in experiment [6], in experiment [7] and in experiment [8] was inactive.

Consider `CC(CNc1ccnc(Nc2ccc3[nH]c(=O)[nH]c3c2)n1)c1ccccc1` (configuration not stated), for which the growth inhibition in experiment [1] was 2%; in experiment [4], 99% (active). The inhibition in experiment [2] is 50% (active); in experiment [3], 6%. Further, the outcome in experiment [5], in experiment [6], in experiment [7] and in experiment [8] was inactive.

For `COc1ccc2nc(N)nc(C)c2c1`, the growth inhibition was 1% in experiment [1] and 90% (active) in experiment [4]. For the same compound, the inhibition in experiment [2] and in experiment [3] was 5% in each case. Besides, the outcome in experiment [5], in experiment [6], in experiment [7] and in experiment [8] was inactive.

Regarding `COc1ccc(C(=O)N2CCC3(CC2)C(=O)N(CC(=O)NCC2CCCCC2)CN3c2ccccc2)c(OC)c1`, the growth inhibition is 99% (active) in experiment [1] and 100% (active) in experiment [4]. Further, the inhibition in experiment [2] was 6%; in experiment [3], 4%. The result in experiment [5], in experiment [6], in experiment [7] and in experiment [8] was inactive.

On to `O=C(NC1CCC(N2CCC(c3ccccc3C(F)(F)F)CC2)CC1)c1cc2ccccc2[nH]1` (configuration not stated), for which the growth inhibition in experiment [1] was 98% (active); in experiment [4], 100% (active). Also, the inhibition in experiment [2] was 80% (active); in experiment [3], -5%. Besides, the outcome in experiment [5], in experiment [6], in experiment [7] and in experiment [8] was inactive.

For `CCCCCCCCOc1ccc(N2C(N)=NC(N)=NC2(C)C)cc1`, the growth inhibition in experiment [1] is -6%; in experiment [4], 100% (active). Further, the inhibition in experiment [2] is 31%; in experiment [3], -4%. The result in experiment [5], in experiment [6], in experiment [7] and in experiment [8] was inactive.

With `O=C(Cn1c(CCc2cccc(F)c2F)nc(=O)c2ccccc21)N(CCN1CCCC1)Cc1ccc(-c2ccc(C(F)(F)F)cc2)cc1`, the figures for the growth inhibition in experiment [1] and in experiment [4] were 37% and 101% (active), respectively. Further, the inhibition in experiment [2] was 63% (active); in experiment [3] it was -1%. Moreover, the result in experiment [5], in experiment [6], in experiment [7] and in experiment [8] was inactive.

Take `Cc1cc(NN=Cc2cccc([N+](=O)[O-])c2)c2ccc(C(F)(F)F)cc2n1`: the growth inhibition in experiment [1] was 51% (active); in experiment [4] it was 101% (active). The values for the inhibition in experiment [2] and in experiment [3] were 2% and 1%, respectively. Besides, the outcome in experiment [5], in experiment [6], in experiment [7] and in experiment [8] was inactive.

On to `COc1ccc2c(NN=Cc3c(OC)ccc4ccccc34)cc(C)nc2c1`, for which the growth inhibition in experiment [1] was 85% (active); in experiment [4], 102% (active). In addition, the values for the inhibition in experiment [2] and in experiment [3] were 7% and 2%, respectively. In addition, the outcome in experiment [5], in experiment [6], in experiment [7] and in experiment [8] was inactive.

As to `O=C(Nc1ccc(-c2nc3cc4ccccc4cc3[nH]2)cc1)c1cccc(Br)c1`, the growth inhibition in experiment [1] was 89% (active); in experiment [4], 101% (active). The inhibition in experiment [2] was 50% (active); in experiment [3] it was -5%. The outcome in experiment [5], in experiment [6], in experiment [7] and in experiment [8] was inactive.

For the compound `CN1CCCC(CN2CCN(Cc3ccc(-c4cccc(-c5nc6ccccc6[nH]5)c4)cc3)CC2)C1` (configuration not stated), the growth inhibition in experiment [1] was 100% (active); in experiment [4], 101% (active). For the same compound, the inhibition in experiment [2] is 57% (active); in experiment [3] it was -3%. The outcome in experiment [5], in experiment [6], in experiment [7] and in experiment [8] was inactive.
